Experimental findings from PMC7862700, “An all-to-all approach to the identification of sequence-specific readers for epigenetic DNA modifications on cytosine” are described below.

Common to all, as to test: DAPPL (digital affinity profiling via proximity ligation, sequencing); 10 mM Tris-HCl pH 7.5, 50 mM NaCl, 1 mM DTT, 4% glycerol, room temperature, 30 min; GST-TFs on glutathione beads, 16-mer random dsDNA library, 0.1% formaldehyde crosslink after washing; high values mean tight binding
Conditions in all cases: protein: recombinant; tags: N-terminal GST; dsDNA, one strand shown

Assay [1] concerns the target T1, FLI1 (Homo sapiens, UniProt Q01543 1-452).
T1 sequence: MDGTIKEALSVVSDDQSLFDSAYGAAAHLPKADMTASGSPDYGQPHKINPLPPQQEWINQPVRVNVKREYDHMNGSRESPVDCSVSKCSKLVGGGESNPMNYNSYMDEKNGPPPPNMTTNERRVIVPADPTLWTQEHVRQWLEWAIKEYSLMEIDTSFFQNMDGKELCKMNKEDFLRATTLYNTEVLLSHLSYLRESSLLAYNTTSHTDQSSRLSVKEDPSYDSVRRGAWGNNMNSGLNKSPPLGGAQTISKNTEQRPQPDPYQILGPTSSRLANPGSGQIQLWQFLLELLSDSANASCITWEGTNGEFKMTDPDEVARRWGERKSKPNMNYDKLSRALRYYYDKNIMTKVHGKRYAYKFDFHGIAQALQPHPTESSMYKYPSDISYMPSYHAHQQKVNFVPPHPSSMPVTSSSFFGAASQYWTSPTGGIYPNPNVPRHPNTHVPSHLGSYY
The method in brief:
(§1)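 Sequencing on an Illumina NextSeq500 followed washing, crosslinking with 0.1% formaldehyde, proximity ligation (BsaI/T4 ligase, 1 h, 37 °C) and PCR amplification of pools that had been incubated for 30 min at room temperature with 200 nmole of a random double-stranded 16-mer DNA library in Tris/NaCl/DTT/glycerol buffer. Each pool held DNA-barcoded human transcription factors, expressed in yeast as GST fusions and captured on glutathione beads, plus a tag-only sample. Binding signal is a hexamer's read frequency for a factor divided by its frequency in the tag-only sample.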

In assay [2] the target is T2, ELK1 (Homo sapiens, UniProt P19419 1-428).
T2 sequence: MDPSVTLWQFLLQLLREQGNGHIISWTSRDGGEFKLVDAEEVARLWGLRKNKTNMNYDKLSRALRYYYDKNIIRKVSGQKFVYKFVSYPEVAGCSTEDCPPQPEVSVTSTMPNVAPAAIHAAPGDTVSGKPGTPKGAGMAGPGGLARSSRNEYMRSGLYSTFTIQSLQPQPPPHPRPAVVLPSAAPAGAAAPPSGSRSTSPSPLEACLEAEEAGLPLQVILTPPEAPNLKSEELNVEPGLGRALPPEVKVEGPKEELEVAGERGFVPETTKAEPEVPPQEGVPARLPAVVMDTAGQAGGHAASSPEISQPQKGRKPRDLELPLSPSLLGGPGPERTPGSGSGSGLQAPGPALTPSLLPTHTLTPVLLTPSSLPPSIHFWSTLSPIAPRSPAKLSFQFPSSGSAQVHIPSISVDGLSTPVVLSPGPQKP
The method in brief:
as §1

In assay [3] the target is T3, GABPA (Homo sapiens, UniProt Q06546 1-454).
T3 sequence: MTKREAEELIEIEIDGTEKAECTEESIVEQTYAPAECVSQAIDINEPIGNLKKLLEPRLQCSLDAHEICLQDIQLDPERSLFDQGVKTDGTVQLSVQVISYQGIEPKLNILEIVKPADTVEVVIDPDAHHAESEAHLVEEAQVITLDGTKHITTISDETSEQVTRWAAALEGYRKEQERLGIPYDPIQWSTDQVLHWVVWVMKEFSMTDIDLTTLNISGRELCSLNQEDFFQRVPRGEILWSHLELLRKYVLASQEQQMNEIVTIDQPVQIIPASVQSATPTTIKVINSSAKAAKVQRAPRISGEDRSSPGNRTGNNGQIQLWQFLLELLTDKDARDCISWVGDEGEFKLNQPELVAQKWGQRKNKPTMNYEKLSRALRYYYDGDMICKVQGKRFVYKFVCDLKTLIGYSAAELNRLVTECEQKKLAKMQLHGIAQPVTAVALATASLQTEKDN
The gist of the method:
as §1

Assay [4] addresses T4, ERG (Homo sapiens, UniProt P11308 1-479).
T4 sequence: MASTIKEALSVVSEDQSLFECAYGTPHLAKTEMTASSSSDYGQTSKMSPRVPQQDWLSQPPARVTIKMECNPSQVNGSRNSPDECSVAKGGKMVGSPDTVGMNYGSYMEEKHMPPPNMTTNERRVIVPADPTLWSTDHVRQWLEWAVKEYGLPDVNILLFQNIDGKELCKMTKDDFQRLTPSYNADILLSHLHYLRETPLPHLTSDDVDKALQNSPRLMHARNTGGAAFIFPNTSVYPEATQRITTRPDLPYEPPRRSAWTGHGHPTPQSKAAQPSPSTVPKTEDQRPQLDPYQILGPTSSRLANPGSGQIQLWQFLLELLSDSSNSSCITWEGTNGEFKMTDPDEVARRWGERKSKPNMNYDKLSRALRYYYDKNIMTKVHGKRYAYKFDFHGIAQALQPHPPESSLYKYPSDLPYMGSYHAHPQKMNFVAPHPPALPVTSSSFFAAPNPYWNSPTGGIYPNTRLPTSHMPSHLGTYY
The gist of the method:
as §1

Assay [5] concerns the target ELF1 (Homo sapiens, UniProt P32519 1-619). The gist of the method: as §1
Assay [6] concerns the target T5, EHF (Homo sapiens, UniProt Q9NZC4 1-300).
T5 sequence: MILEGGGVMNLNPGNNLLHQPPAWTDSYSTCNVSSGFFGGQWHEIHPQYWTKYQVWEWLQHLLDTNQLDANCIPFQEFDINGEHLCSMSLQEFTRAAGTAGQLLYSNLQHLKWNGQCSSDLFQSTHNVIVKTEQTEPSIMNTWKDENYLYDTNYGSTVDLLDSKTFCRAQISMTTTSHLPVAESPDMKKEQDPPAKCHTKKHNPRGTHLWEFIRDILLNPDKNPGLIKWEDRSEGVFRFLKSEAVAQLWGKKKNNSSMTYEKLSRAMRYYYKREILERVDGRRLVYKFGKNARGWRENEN
The gist of the method: as §1

Assay [7] concerns the target SPI1 (Homo sapiens, UniProt P17947 1-270). The gist of the method:
as §1

In assay [8] the target is SPIB (Homo sapiens, UniProt Q01892 1-262). The method in brief: as §1
Chain of SPIB (Q01892 whole entry): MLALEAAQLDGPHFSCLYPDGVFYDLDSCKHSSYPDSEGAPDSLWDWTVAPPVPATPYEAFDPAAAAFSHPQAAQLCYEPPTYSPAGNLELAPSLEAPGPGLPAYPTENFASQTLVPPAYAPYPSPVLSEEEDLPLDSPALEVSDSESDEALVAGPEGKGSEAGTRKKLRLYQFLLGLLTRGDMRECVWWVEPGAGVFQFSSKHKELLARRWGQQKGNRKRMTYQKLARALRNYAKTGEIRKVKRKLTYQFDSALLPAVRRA
Assay [9] addresses T6, ELK3 (Homo sapiens, UniProt P41970 1-407).
T6 sequence: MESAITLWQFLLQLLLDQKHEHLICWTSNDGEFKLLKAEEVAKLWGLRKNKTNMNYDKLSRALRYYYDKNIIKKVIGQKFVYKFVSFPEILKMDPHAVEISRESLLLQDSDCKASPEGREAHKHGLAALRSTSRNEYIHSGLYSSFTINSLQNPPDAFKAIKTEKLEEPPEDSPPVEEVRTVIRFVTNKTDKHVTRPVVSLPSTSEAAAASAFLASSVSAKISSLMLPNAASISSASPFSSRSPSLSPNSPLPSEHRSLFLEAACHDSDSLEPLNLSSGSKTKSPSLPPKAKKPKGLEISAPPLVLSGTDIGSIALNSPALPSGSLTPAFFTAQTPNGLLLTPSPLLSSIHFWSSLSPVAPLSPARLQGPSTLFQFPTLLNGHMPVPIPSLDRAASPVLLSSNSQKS
The gist of the method:
as §1

In assay [10] the target is T7, FEV (Homo sapiens, UniProt Q99581 1-238).
T7 sequence: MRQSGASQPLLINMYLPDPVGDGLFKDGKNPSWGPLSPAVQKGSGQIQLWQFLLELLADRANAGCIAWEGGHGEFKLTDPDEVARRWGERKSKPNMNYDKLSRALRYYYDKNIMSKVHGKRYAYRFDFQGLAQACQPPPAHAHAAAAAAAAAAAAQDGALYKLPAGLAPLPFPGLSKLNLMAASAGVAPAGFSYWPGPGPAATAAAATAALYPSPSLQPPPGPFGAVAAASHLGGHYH
The method in brief: as §1

Assay [11] deals with ETV5 (Homo sapiens, UniProt P41161 1-510). The gist of the method: as §1
Chain of ETV5 (P41161 whole entry): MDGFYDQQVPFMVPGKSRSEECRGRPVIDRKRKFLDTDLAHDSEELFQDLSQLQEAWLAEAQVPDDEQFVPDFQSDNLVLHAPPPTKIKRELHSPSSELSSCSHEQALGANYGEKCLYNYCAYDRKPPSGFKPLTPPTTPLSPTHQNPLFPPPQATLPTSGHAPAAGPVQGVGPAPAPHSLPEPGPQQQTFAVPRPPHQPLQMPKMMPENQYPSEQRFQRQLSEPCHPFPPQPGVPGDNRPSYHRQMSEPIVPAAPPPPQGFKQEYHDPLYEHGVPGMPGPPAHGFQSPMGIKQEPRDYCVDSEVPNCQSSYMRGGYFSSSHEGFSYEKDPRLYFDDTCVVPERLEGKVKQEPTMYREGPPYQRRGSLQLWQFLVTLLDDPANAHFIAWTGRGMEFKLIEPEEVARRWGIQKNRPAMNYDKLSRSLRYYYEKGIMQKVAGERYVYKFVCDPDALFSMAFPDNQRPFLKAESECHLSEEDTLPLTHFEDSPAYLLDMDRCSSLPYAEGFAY
Assay [12] concerns the target T8, SPIC (Homo sapiens, UniProt Q8N5J4 1-248).
T8 sequence: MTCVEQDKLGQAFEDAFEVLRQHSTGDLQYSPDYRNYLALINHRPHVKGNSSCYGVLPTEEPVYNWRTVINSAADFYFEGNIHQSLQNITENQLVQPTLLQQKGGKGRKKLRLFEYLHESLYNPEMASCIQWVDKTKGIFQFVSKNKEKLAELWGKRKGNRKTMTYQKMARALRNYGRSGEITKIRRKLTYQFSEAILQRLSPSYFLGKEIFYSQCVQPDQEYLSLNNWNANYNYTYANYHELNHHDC
The gist of the method: as §1

The target in assay [13] is ELF4 (Homo sapiens, UniProt Q99607 1-663). The method in brief: as §1
Chain of ELF4 (Q99607 whole entry): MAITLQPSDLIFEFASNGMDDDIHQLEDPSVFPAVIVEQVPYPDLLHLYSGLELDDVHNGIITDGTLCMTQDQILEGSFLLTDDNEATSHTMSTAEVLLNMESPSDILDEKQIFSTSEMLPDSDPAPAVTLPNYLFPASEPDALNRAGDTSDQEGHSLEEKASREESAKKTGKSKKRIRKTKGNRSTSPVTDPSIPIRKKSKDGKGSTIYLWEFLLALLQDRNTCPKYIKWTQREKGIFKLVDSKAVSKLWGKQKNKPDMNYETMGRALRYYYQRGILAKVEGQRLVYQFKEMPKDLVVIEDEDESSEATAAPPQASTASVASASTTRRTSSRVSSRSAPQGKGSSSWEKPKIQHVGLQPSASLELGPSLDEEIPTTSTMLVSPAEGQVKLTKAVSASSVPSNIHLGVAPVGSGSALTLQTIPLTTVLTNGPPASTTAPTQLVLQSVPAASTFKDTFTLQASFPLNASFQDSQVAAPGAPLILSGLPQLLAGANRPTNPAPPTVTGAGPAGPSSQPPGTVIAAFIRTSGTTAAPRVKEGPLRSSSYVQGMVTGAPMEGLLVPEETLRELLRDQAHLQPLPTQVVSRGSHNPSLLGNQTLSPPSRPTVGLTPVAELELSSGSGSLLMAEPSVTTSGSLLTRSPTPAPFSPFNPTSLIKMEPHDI
The target in assay [14] is T9, ELK4 (Homo sapiens, UniProt P28324-2 1-405).
T9 sequence: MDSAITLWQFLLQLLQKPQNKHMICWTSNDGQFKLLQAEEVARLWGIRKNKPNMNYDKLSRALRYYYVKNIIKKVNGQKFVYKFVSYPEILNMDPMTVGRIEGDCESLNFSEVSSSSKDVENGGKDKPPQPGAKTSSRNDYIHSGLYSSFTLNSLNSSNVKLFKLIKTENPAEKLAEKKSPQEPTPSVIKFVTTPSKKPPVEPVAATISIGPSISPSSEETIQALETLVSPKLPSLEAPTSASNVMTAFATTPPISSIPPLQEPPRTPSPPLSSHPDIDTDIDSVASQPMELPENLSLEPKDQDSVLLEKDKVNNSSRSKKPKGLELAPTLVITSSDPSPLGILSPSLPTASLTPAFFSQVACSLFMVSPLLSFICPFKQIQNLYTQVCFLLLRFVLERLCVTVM
The gist of the method: as §1

Assay [15] concerns the target T10, ETV2 (Homo sapiens, UniProt O00321 1-342).
T10 sequence: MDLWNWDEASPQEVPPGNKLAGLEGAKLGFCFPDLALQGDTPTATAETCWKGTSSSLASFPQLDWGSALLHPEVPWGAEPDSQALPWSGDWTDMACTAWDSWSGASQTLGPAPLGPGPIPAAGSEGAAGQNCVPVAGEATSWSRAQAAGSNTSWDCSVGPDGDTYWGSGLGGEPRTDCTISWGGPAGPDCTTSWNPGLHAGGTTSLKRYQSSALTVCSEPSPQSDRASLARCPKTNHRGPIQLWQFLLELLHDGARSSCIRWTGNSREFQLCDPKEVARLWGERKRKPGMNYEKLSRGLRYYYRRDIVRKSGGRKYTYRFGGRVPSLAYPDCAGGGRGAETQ
The gist of the method:
as §1

The target in assay [16] is T11, ELF3 (Homo sapiens, UniProt P78545 1-371).
T11 sequence: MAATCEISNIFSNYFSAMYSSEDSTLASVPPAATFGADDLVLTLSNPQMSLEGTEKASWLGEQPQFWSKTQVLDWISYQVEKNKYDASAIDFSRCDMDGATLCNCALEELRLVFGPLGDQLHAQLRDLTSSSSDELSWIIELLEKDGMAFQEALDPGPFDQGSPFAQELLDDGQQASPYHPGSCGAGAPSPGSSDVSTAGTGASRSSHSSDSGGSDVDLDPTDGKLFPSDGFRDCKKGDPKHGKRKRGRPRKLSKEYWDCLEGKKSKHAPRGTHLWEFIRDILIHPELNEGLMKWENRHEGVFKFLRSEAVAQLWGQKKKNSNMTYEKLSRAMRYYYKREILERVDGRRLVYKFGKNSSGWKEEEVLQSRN
The method in brief: as §1

Assay [17] addresses ETV1 (Homo sapiens, UniProt P50549 1-477). The method in brief:
as §1

Chain of ETV1 (P50549 whole entry): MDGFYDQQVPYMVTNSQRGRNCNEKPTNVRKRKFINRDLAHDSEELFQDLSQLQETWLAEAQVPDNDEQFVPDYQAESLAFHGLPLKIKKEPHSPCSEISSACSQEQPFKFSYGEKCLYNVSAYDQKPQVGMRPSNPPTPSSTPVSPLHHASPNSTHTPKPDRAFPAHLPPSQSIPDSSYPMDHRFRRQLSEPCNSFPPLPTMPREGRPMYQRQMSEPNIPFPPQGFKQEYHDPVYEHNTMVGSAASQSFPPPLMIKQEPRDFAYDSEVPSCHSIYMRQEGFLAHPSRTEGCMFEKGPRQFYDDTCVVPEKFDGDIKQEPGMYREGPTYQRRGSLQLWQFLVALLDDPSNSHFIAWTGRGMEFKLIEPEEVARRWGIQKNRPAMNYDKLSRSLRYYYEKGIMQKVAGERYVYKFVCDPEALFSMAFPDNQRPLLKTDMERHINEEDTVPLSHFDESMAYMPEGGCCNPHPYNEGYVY
Chain of ELF1 (P32519 whole entry): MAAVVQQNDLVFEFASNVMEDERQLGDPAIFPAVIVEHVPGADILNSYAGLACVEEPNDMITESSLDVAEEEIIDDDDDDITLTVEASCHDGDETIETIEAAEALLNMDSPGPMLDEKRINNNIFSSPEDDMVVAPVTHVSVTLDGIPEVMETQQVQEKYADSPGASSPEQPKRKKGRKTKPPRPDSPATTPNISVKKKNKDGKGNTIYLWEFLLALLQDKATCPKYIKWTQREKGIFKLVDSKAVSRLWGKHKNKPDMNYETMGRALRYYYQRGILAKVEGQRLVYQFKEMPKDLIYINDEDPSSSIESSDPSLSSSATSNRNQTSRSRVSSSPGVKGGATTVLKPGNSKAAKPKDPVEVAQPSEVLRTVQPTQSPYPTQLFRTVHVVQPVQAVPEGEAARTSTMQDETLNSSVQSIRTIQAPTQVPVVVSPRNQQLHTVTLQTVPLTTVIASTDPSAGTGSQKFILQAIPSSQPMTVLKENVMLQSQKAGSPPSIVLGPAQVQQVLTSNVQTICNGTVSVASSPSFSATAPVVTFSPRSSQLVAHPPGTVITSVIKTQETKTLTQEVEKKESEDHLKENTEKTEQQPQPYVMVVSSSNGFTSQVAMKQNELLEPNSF

With CAAACC, the binding signal in [1] is 1.16 fold enrichment (6-mer frequency, TF over GST control); in [2], 1.15 fold enrichment (6-mer frequency, TF over GST control); in assay [3], 1.11 fold enrichment (6-mer frequency, TF over GST control); in assay [4] it was 1.16 fold enrichment (6-mer frequency, TF over GST control); in [5], 1.13 fold enrichment (6-mer frequency, TF over GST control); in [6] it was 1.05 fold enrichment (6-mer frequency, TF over GST control). Also, the binding signal in [7] was 1.15 fold enrichment (6-mer frequency, TF over GST control); in assay [8] it was 1.06 fold enrichment (6-mer frequency, TF over GST control); in [9], 1.15 fold enrichment (6-mer frequency, TF over GST control); in assay [10] it was 1.18 fold enrichment (6-mer frequency, TF over GST control); in assay [11], 1.05 fold enrichment (6-mer frequency, TF over GST control); in assay [12] it was 1.06 fold enrichment (6-mer frequency, TF over GST control). For the same sequence, the binding signal was 1.2 fold enrichment (6-mer frequency, TF over GST control) in [13]; 1.05 fold enrichment (6-mer frequency, TF over GST control) in assay [14]; 1.12 fold enrichment (6-mer frequency, TF over GST control) in assay [15]; 1.15 fold enrichment (6-mer frequency, TF over GST control) in assay [16]; 1.18 fold enrichment (6-mer frequency, TF over GST control) in assay [17].

In the case of ACCCCA, the binding signal in assay [1] is 1.05 fold enrichment (6-mer frequency, TF over GST control); in assay [2] it was 1.12 fold enrichment (6-mer frequency, TF over GST control); in assay [3], 1.15 fold enrichment (6-mer frequency, TF over GST control); in [4], 1.08 fold enrichment (6-mer frequency, TF over GST control); in [5] it was 1.11 fold enrichment (6-mer frequency, TF over GST control); in assay [6], 1.11 fold enrichment (6-mer frequency, TF over GST control). Further, the binding signal in [7] was 1.08 fold enrichment (6-mer frequency, TF over GST control); in assay [8], 1.05 fold enrichment (6-mer frequency, TF over GST control); in assay [9], 1.02 fold enrichment (6-mer frequency, TF over GST control); in [10] it was 1.07 fold enrichment (6-mer frequency, TF over GST control); in assay [11], 1.05 fold enrichment (6-mer frequency, TF over GST control); in assay [12] it was 1.15 fold enrichment (6-mer frequency, TF over GST control). Moreover, the binding signal in [13] is 1.12 fold enrichment (6-mer frequency, TF over GST control); in assay [14] it was 1.2 fold enrichment (6-mer frequency, TF over GST control); in assay [15], 1.04 fold enrichment (6-mer frequency, TF over GST control); in assay [16] it was 1.04 fold enrichment (6-mer frequency, TF over GST control); in [17] it was 1.06 fold enrichment (6-mer frequency, TF over GST control).
